Assay results as given in PubChem BioAssay.

What follows are molecules tested on Sonic hedgehog protein (Shh) (assay: small-molecule binders of Shh protein, primary screen, biochemical, small-molecule microarray, 635/667 nm fluorescence (AID 1151;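 further: Shh protein binding to compounds spotted on small-molecule microarray slides; score combines spot fluorescence intensity with signal-to-noise across triplicate slides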)). Conditions: small-molecule microarray binding, 635 nm fluorescence; higher = more signal.

`CCOC(=O)C1=C[C@@H](C(C)(C)C)N(S(=O)(=O)c2ccc(C)cc2)[C@H]1c1ccc(OC)cc1` was tested. Which composite z-score did it give?
Its composite z-score is 0.523.

How did the composite z-score turn out when `CCCCC(=C=CC[C@H](O)c1ccccc1OCCO)CCO` was run?
Its composite z-score is 0.704.

For `C=CCC(OC(C)=O)[C@@H]1[C@@H](N(Cc2cccc3ccccc23)C(=O)c2ccc(C)cc2)c2cc(OCCCO)ccc2N1C(=O)Cc1ccc2ccccc2c1` (stereo partly specified), which composite z-score is on record?
Its composite z-score is -0.0314.

For `COC(=O)[C@@]1(Cc2ccc(F)cc2)[C@@H]2C(=CC(=O)[C@H]2CC(=O)C(=O)N2CCCC2)CN1C(=O)c1ccccc1`, which composite z-score is on record?
The composite z-score was 1.82.

With `COCCCNC(=O)[C@@]1(c2ccc([N+](=O)[O-])cc2)CC(=O)N(C2CCCCC2)[C@@H]1c1ccc(CO)cc1I` as the molecule, how does the composite z-score read?
The composite z-score was 1.81.

For `C=CCOC(=O)[C@H]1[C@@H]2C(=O)O[C@@H](c3ccccc3)[C@@H](c3ccccc3)N2[C@@H](c2ccc(OCCOC(=O)[C@H]3C[C@H]4C(=O)NCC(=O)N4[C@H]3c3ccc(O)cc3)cc2)[C@]12C(=O)Nc1ccccc12`, which composite z-score is on record?
The composite z-score was 2.22.

With `CC1CC/C=C\[C@H]2OC34C=CCN(CCN5CCOCC5)C(=O)[C@H]3N(C(CO)C(C)C)C(=O)[C@@H]4C2C(=O)O1` (stereo partly specified) as the molecule, how does the composite z-score read?
Its composite z-score is 0.795.

With `CC(C)c1ccc(NN2C(C(O)c3ccccc3)C=CC3C(=O)N(c4ccccc4)C(=O)C32)cc1` (stereo unspecified) as the molecule, how does the composite z-score read?
Its composite z-score is -0.983.

`[N-]=[N+]=Nc1ccccc1C[C@@]1(C(=O)NCC(O)CO)N=C(c2ccc(OCCCO)cc2)O[C@@H]1c1ccccc1N=[N+]=[N-]` (stereo partly specified) was tested. Which composite z-score did it give?
The composite z-score was -0.59.

For `C=C(CCCC)C(=O)CC[C@@H](OC(C)=O)c1ccc(OCCO)cc1`, which composite z-score is on record?
Its composite z-score is 1.52.

`CN1C(=O)C2CC=C(C3=CCO[C@@H]3[C@H]3CCCN3S(=O)(=O)c3ccccc3[N+](=O)[O-])CC2C1=O` (stereo partly specified) was tested. Which composite z-score did it give?
Its composite z-score is -0.151.

For `CC(C)[Si](C#Cc1ccccc1)(O[C@H](c1ccccc1)c1cn(Cc2ccccc2)nn1)C(C)C`, which composite z-score is on record?
The composite z-score was 0.375.

How did the composite z-score turn out when `COCCOC(=O)N1C(=O)[C@@]2(c3cc(C#CCNC(N)=O)ccc31)[C@H](C(N)=O)[C@H]1C(=O)O[C@H](c3ccccc3)[C@H](c3ccccc3)N1[C@@H]2c1ccc(O)cc1` was run?
The composite z-score was 0.0133.

`[N-]=[N+]=NCc1ccccc1C[C@]1(C(=O)N2CCCCC2)COC(c2ccc(OCCCO)cc2)=N1` was tested. Which composite z-score did it give?
Its composite z-score is 0.349.

`C=CCNC(=O)[C@H]1[C@@H]2C(=O)O[C@@H](c3ccccc3)[C@@H](c3ccccc3)N2[C@@H](c2ccc(OCCO)cc2)[C@]12C(=O)N(C(=O)OCCOC)c1ccc(C#CCC(C(=O)OC)C(=O)OC)cc12` was tested. Which composite z-score did it give?
The composite z-score was 1.96.

For `CCCCC(=C=CC[C@@H](O)c1ccccc1OCCO)C[C@@H](O)c1ccccn1`, which composite z-score is on record?
The composite z-score was 0.897.

How did the composite z-score turn out when `COC(=O)C(CC#Cc1ccc2c(c1)[C@]1(C(=O)N2)[C@H](C(=O)NC[C@H](O)c2ccccc2)[C@H]2C(=O)O[C@H](c3ccccc3)[C@H](c3ccccc3)N2[C@@H]1c1ccc(O)cc1)C(=O)OC` was run?
Its composite z-score is 0.21.

How did the composite z-score turn out when `COCCOC(=O)N1C(=O)[C@@]2(c3cc(C#CC4=CCCCC4)ccc31)[C@H](c1ccc(O)cc1)N1[C@H](c3ccccc3)[C@H](c3ccccc3)OC(=O)[C@H]1[C@@H]2C(=O)N1CCc2cc(OC)c(OC)cc2C1` was run?
Its composite z-score is 0.514.

`CC[C@@H](O[Si](C#C[Si](C(C)C)(C(C)C)C(C)C)(C(C)C)C(C)C)c1cn(Cc2cccc(Cl)c2)nn1` was tested. Which composite z-score did it give?
The composite z-score was 0.546.

Which composite z-score does the source give for `C=C(CCCC)/C(=C/C[C@@H](OC(C)=O)c1cccc(OCCO)c1)c1cc(C(=O)OC)ccc1OC` here?
The composite z-score was 1.48.

For `CCCN1C(=O)[C@@]2(c3ccc([N+](=O)[O-])cc3)CC(=O)N(C3CCCCC3)[C@@H]2c2ccc(CO)cc21`, which composite z-score is on record?
Its composite z-score is 1.08.

With `O=C1O[C@H](c2ccccc2)[C@H](c2ccccc2)N2[C@H]1[C@@H](C(=O)N1CCN(c3ncccn3)CC1)[C@]1(C(=O)Nc3ccc(C#CC4(O)CCCCCC4)cc31)[C@H]2c1ccc(O)cc1` as the molecule, how does the composite z-score read?
Its composite z-score is 1.93.

Which composite z-score does the source give for `CC[C@@H](O[Si](C#C[Si](C(C)C)(C(C)C)C(C)C)(C(C)C)C(C)C)c1cn([C@H](CO)Cc2ccccc2)nn1` here?
Its composite z-score is 1.24.

For `[N-]=[N+]=NCc1ccccc1[C@H]1OC(c2ccc(OCCCO)cc2)=N[C@@]1(CCS(=O)(=O)c1ccccc1)C(=O)O`, which composite z-score is on record?
The composite z-score was -1.37.

For `COC(=O)[C@@]1(Cc2ccc(F)cc2)[C@H]2c3cc(C(=O)N4CCCC4)n(Cc4ccc(OC(F)(F)F)cc4)c3C[C@H]2CN1C(=O)c1ccccc1`, which composite z-score is on record?
Its composite z-score is -1.02.

How did the composite z-score turn out when `CC(C)(C)OC(=O)CC[C@]1(C(N)=O)N=C(c2ccc(OCCCO)cc2)O[C@H]1c1ccccc1N=[N+]=[N-]` was run?
Its composite z-score is -0.74.

`O=C1OCC=C[C@H]2OC34C=CCN(Cn5nnc6ccccc65)C(=O)[C@H]3N(CCO)C(=O)[C@@H]4[C@@H]12` (stereo partly specified) was tested. Which composite z-score did it give?
Its composite z-score is -0.793.

How did the composite z-score turn out when `COc1cccc(C)c1NC(=O)O[C@H]1[C@H](OC(=O)Nc2ccc3c(c2)OCO3)[C@H](OC(=O)Nc2ccc3c(c2)OCO3)[C@@H](OC)O[C@@H]1CO` was run?
The composite z-score was 2.02.

With `CN1C(=O)C2C=CC(C(O)c3cccs3)N(N(c3ccccc3)c3ccccc3)C2C1=O` (stereo unspecified) as the molecule, how does the composite z-score read?
Its composite z-score is -0.287.

Which composite z-score does the source give for `[N-]=[N+]=NCc1ccccc1[C@H]1OC(c2ccc(OCCCO)cc2)=N[C@@]1(Cc1ccccc1N=[N+]=[N-])C(=O)O` here?
The composite z-score was -0.141.

`C[C@H]1C2[C@H](Cc3ccccc3)NC(=O)[C@]23C(=O)N[C@@H](Cc2ccccc2)C(=O)N2CCC[C@H]2C(=O)NC/C=C/CC/C=C/C3[C@@H]2O[C@]12C` (stereo partly specified) was tested. Which composite z-score did it give?
Its composite z-score is 0.975.

Which composite z-score does the source give for `COc1ccc(C(=O)Nc2ccc(CN3C(=O)[C@]4(O[C@H](CC(=O)N(CCO)Cc5ccccc5)[C@@H]([Si](C)(C)c5ccc(OC)cc5)[C@@H]4C)c4ccccc43)cc2)cc1` here?
Its composite z-score is 1.94.

For `CCCC=C(CCC)[C@@H](NC(=O)c1ccc(C(=O)OC)cc1)c1ccc(C(=O)OC)cc1`, which composite z-score is on record?
Its composite z-score is -1.35.

How did the composite z-score turn out when `O=C1C2C=CC(C(O)c3ccccn3)N(Nc3ccc([N+](=O)[O-])cc3)C2C(=O)N1c1ccccc1` (stereo unspecified) was run?
Its composite z-score is 0.04.

`O=C1C2C=CC(C(O)C3CCCCC3)N(Nc3ccccc3F)C2C(=O)N1c1ccccc1` (stereo unspecified) was tested. Which composite z-score did it give?
The composite z-score was -0.324.

How did the composite z-score turn out when `C=C(CCCC)/C(=C/C[C@@H](OC(C)=O)c1ccc(OCCO)cc1)c1cc(C(=O)OC)ccc1OC` was run?
The composite z-score was 1.04.
